Read-out in test [1]: solute carrier (SLC22A6), SLC22A6 (gene 9356)
As to the kind of experiment: LTEA_HepaRG_SLC22A6: Life Technologies and Expression Analysis (LTEA) Assay for solute carrier (SLC22A6) using HepaRG (AID 2283653; active means hit-call score of the fitted dose curve at least 0.9, where 1 is the maximum; inactive means score below 0.9). As to conditions: mRNA level, 48 h; actives raise or lower the signal. Put shortly: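 Differentiated human HepaRG cells were exposed for 48 h in serum-free induction medium to eight concentrations (top 100 uM, half-log steps, 0.5% DMSO), in duplicate. SLC22A6 mRNA was quantified by qRT-PCR, normalised to ACTB, GAPDH and POLR2A, and fitted bidirectionally against DMSO.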

Test [2] is described as follows: Tanguay_ZF_120hpf_SWIM_legacy: (Legacy) Oregon State University Tanguay Lab 120 Hour Post-fertilization zebrafish Assay for Swim Bladder Malformation (AID 2283654).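 Further: swim bladder malformation in each larva scored yes or no under brightfield.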 A digest of the protocol:
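Embryos lacking chorions were exposed individually and statically to test chemical from 6 to 120 hpf at 28C, with 0.64% DMSO as vehicle. At 120 hpf, swim bladder malformation was recorded as present or absent by brightfield microscopy.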

Test [3] is described as follows: Tanguay_ZF_120hpf_TRUN_legacy: (Legacy) Oregon State University Tanguay Lab 120 Hour Post-fertilization zebrafish Assay for Truncated Body (AID 2283655). A digest of the protocol:
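Tropical 5D wild-type embryos, dechorionated with pronase at 4 hpf, were placed singly in wells at 6 hpf and statically exposed at 28C until 120 hpf, final DMSO 0.64%. Truncated body was scored present/absent by brightfield microscopy.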

Read-out in test [4]: solute carrier (SLC10A1), SLC10A1 (gene 6554)
Kind of test: LTEA_HepaRG_SLC10A1: Life Technologies and Expression Analysis (LTEA) Assay for solute carrier (SLC10A1) using HepaRG (AID 2283657; active means hit-call score of the fitted dose curve at least 0.9, where 1 is the maximum; inactive means score below 0.9). As to conditions: mRNA level, 48 h; actives raise or lower the signal. Put shortly:
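Transcript levels were measured by qRT-PCR after human HepaRG cells received test chemical for 48 hours, up to 100 uM in half-log dilutions. Values come from bidirectional concentration-response fitting relative to 0.5% DMSO vehicle.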

Read-out in test [5]: matrix metalloproteinase-1 (MMP1), MMP1 (gene 4312)
As to the kind of experiment: LTEA_HepaRG_MMP1: Life Technologies and Expression Analysis (LTEA) Assay for matrix metalloproteinase-1 (MMP1) using HepaRG (AID 2283658; active means hit-call score of the fitted dose curve at least 0.9, where 1 is the maximum; inactive means score below 0.9). As to conditions: mRNA level, 48 h; actives raise or lower the signal. Put shortly:
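Differentiated HepaRG cells, plated 48 h then switched to serum-free induction medium, were exposed in duplicate for 48 h to eight half-log concentrations up to 100 uM in 0.5% DMSO; MMP1 mRNA measured by qRT-PCR, normalized to ACTB, GAPDH, POLR2A.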

Read-out in test [6]: ABC Transporter (ABCB1), ABCB1 (gene 5243)
As to the kind of experiment: CLD_ABCB1_6hr: CellzDirect (CLD) Gene Expression Assay for ABC Transporter (ABCB1) at 6 hours (AID 2283659).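 Further: hits raise ABCB1 transcript above the DMSO vehicle baseline.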 A digest of the protocol: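 Primary human hepatocytes (two donor preparations) dosed daily for two days with chemicals at multiple concentrations, 0.2% DMSO vehicle; harvested 6 h post-dose. ABCB1 mRNA induction quantified by qNPA chemiluminescence; gain-of-signal fitted versus DMSO.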

Read-out in test [7]: Broad substrate specificity ATP-binding cassette transporter ABCG2 (Homo sapiens) (UniProt Q9UNQ0)
As to the kind of experiment: CLD_ABCG2_6hr: CellzDirect (CLD) Gene Expression Assay for ABC Transporter (ABCG2) at 6 hours (AID 2283660). A digest of the protocol: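 Primary human hepatocytes dosed daily with chemicals at multiple concentrations (0.2% DMSO vehicle), harvested 6 h after dosing. ABCG2 mRNA induction read by quantitative nuclease protection assay (qNPA) chemiluminescence; gain of signal fitted against DMSO baseline.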

The test system of test [8] is Thyroperoxidase (TPO), gene 54314. As to the kind of experiment: CCTE_Simmons_AUR_rTPO: CCTE's Amplex UltraRed Assay for Thyroperoxidase (TPO) Inhibition, Simmons Lab (AID 2283662).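 Further: potency for loss of signal meaning inhibition of peroxidase activity.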 A digest of the protocol:
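Rat thyroid microsomes (5 ug protein) were incubated with test compound (8 concentrations, 5 nM–87.5 uM final, 0.5% DMSO), 25 uM Amplex UltraRed and 300 uM H2O2 in 200 mM phosphate buffer for 30 min at 37C in the dark; fluorescence read at 544/590 nm.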

Read-out in test [9]: xenobiotic metabolism (CYP1A2), CYP1A2 (gene 1544)
As to the kind of experiment: CLD_CYP1A2_6hr: CellzDirect (CLD) Gene Expression Assay for xenobiotic metabolism (CYP1A2) at 6 hours (AID 2283663).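 Further: potency is for induction meaning a rise in mRNA above DMSO.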 A digest of the protocol: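 Primary human hepatocytes from two donor preparations, dosed daily with multiple concentrations in 0.2% DMSO and harvested at 6 h. CYP1A2 mRNA induction measured by chemiluminescent qNPA, gain of signal fitted against DMSO; cytotoxicity flagged morphologically.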

Test [10] is described as follows: CCTE_Simmons_CellTiterGLO_HEK293T: Viability Assessment in CCTE's Assays for Thyroperoxidase (TPO) Inhibition, Simmons Lab (AID 2283665).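 On AC50: cells exposed to compound for 24 h before readout; actives reduce ATP signal below DMSO vehicle meaning cytotoxicity.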 Put shortly: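 Cytotoxicity counter-screen: human HEK293T cells in low-serum (1% FBS) medium receive test chemical, 5 nM to 87.5 uM final, for 24 h; ATP is quantified by luciferase luminescence.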
Read-out in test [11]: alkyl and aryl transferase (GSTA2), GSTA2 (gene 2939)
As to the kind of experiment: CLD_GSTA2_6hr: CellzDirect (CLD) Gene Expression Assay for alkyl and aryl transferase (GSTA2) at 6 hours (AID 2283666). Put shortly:
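Primary human hepatocytes from two donor preparations were dosed daily with fresh compound at multiple concentrations, 0.2% DMSO vehicle. GSTA2 mRNA was measured at 6 hours by qNPA chemiluminescence; induction fitted relative to DMSO, with cytotoxicity flagged morphologically.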

Test [12] can be described thus: Tanguay_ZF_120hpf_TR_legacy: (Legacy) Oregon State University Tanguay Lab 120 Hour Post-fertilization zebrafish Assay for Touch Response (AID 2283667). A digest of the protocol:
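5D WT embryos; static exposure to 120 hpf, 28C, sealed/dark; DMSO 0.64% v/v final. TR scored present/absent; dead embryos excluded. Pos ctrl 5uM trimethyltin chloride.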

Read-out in test [13]: Cytochrome P450 (CYP24A1_1), CYP24A1 (gene 1591)
As to the kind of experiment: LTEA_HepaRG_CYP24A1_1: Life Technologies and Expression Analysis (LTEA) Assay for Cytochrome P450 (CYP24A1_1) using HepaRG (AID 2283671; active means hit-call score of the fitted dose curve at least 0.9, where 1 is the maximum; inactive means score below 0.9). As to conditions: mRNA level, 48 h; actives raise or lower the signal. A digest of the protocol: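 In this test, gene induction or suppression of CYP24A1 in human HepaRG liver cells is measured by qRT-PCR after 48 h chemical treatment (eight concentrations, maximum 100 uM). Values are fitted bidirectionally relative to DMSO.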

Read-out in test [14]: xenobiotic metabolism (CYP1A1), CYP1A1 (gene 1543)
As to the kind of experiment: CLD_CYP1A1_24hr: CellzDirect (CLD) Gene Expression Assay for xenobiotic metabolism (CYP1A1) at 24 hours (AID 2283673). Put shortly: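 Primary human hepatocytes dosed daily with fresh solutions in 0.2% DMSO vehicle. mRNA measured at 24 h by quantitative nuclease protection assay with chemiluminescence; gain-of-signal fit versus DMSO, with morphology-based cytotoxicity flags.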

Read-out in test [15]: ABC Transporter (ABCB11), ABCB11 (gene 8647)
Kind of test: CLD_ABCB11_6hr: CellzDirect (CLD) Gene Expression Assay for ABC Transporter (ABCB11) at 6 hours (AID 2283675).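 Further: hits raise ABCB11 mRNA level so AC50 marks induction.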 A digest of the protocol: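 Human primary hepatocytes (two donor preparations) given fresh chemical daily at multiple concentrations, vehicle 0.2% DMSO. ABCB11 mRNA induction measured 6 h after dosing by qNPA chemiluminescence versus DMSO; cytotoxicity annotated from morphology.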

Read-out in test [16]: sulfotransferase (SULT2A), SULT2A1 (gene 6822)
As to the kind of experiment: CLD_SULT2A_6hr: CellzDirect (CLD) Gene Expression Assay for sulfotransferase (SULT2A) at 6 hours (AID 2283669).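 Further: hits raise transcript level above the DMSO vehicle baseline.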 Put shortly:
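Primary human hepatocytes from two donor preparations were dosed daily with chemicals or 0.2% DMSO and harvested at 6 h. Transcript induction read by qNPA chemiluminescence, fitted for gain of signal relative to DMSO; morphology-based cytotoxicity annotated.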

Read-out in test [17]: glucuronosyltransferase (UGT1A1), UGT1A1 (gene 54658)
Kind of test: CLD_UGT1A1_6hr: CellzDirect (CLD) Gene Expression Assay for glucuronosyltransferase (UGT1A1) at 6 hours (AID 2283672). Put shortly: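 Primary human hepatocytes from two donor preparations, dosed with fresh solutions in 0.2% DMSO, harvested at 6 h. UGT1A1 mRNA measured by qNPA chemiluminescence; induction fitted upward versus DMSO.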

Test [18] can be described thus: Tanguay_ZF_120hpf_NC_legacy: (Legacy) Oregon State University Tanguay Lab 120 Hour Post-fertilization zebrafish Assay for Notochord and Tail Malformation (AID 2283656). A digest of the protocol:
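Dechorionated 5D zebrafish, 1/well from 6 hpf; static exposure to 120 hpf, 28C, sealed, dark; final DMSO 0.64% v/v. NC scored binary (present/absent); dead embryos not scored. Fit vs DMSO baseline, gain direction.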

Read-out in test [19]: xenobiotic metabolism (CYP1A1), CYP1A1 (gene 1543)
Kind of test: CLD_CYP1A1_6hr: CellzDirect (CLD) Gene Expression Assay for xenobiotic metabolism (CYP1A1) at 6 hours (AID 2283661). A digest of the protocol: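 Primary human hepatocytes from two donors, compound versus 0.2% DMSO vehicle. CYP1A1 mRNA measured 6 h after dosing by quantitative nuclease protection assay with chemiluminescent read-out; induction fitted relative to DMSO, cytotoxicity flagged by microscopy.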

Read-out in test [20]: ABC Transporter (ABCB11), ABCB11 (gene 8647)
Kind of test: CLD_ABCB11_24hr: CellzDirect (CLD) Gene Expression Assay for ABC Transporter (ABCB11) at 24 hours (AID 2283674; active means hit-call score of the fitted dose curve at least 0.9, where 1 is the maximum; inactive means score below 0.9). A digest of the protocol:
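Primary human hepatocytes were dosed daily for two days, with 0.2% DMSO vehicle. ABCB11 mRNA induction was measured at 24 hours by quantitative nuclease protection assay with chemiluminescence. Gain of signal was fitted relative to DMSO.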

One may read the AC50 as the midpoint of the concentration-response curve, whichever way the signal moves.

Results filed as inconclusive are left out. Active and inactive are the calls of the source. How the source made its calls, unless noted: active means hit-call score of the fitted dose curve at least 0.9, where 1 is the maximum; inconclusive means response in the unintended direction; inactive means score below 0.9.

Chain of Broad substrate specificity ATP-binding cassette transporter ABCG2 (Homo sapiens) (Q9UNQ0 whole entry, looked up): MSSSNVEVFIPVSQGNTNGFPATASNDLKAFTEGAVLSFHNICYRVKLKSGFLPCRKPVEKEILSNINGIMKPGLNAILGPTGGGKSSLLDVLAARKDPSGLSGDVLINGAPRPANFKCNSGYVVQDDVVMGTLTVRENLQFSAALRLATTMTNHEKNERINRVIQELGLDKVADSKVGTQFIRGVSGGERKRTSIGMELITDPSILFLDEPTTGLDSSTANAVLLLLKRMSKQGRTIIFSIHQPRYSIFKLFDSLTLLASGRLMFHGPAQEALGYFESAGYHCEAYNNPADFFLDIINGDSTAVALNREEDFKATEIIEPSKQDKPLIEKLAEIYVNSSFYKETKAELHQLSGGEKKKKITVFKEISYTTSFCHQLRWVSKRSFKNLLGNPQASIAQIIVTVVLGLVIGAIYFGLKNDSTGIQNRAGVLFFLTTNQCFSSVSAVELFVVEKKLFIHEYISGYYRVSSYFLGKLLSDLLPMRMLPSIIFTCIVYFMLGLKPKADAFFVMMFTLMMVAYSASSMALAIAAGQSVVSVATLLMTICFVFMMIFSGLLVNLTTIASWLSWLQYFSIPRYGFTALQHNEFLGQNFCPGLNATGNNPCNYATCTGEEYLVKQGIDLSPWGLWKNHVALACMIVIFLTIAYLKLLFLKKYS

Consider `CCOP(=S)(OCC)Oc1nc(Cl)n(C(C)C)n1`, for which the result in [1], in test [2], in test [5], in [6], in test [7] and in test [10] was inactive. For the same compound, the outcome in test [11], in [12], in [13] and in test [15] was inactive. In addition, the AC50 in test [3] was 8.3 µM (active); in test [4] it was 30.4 µM (active); in [8] it was 31.2 µM (active); in test [9], 2.78 µM (active); in test [14] it was 2.18 µM (active).
As for `CCC(C)n1c(=O)[nH]c(C)c(Br)c1=O` (centres undefined), the outcome in [1], in test [2], in [5], in [12], in [16] and in test [13] was inactive. Further, in test [17], the compound was called inactive. For the same compound, the results for the AC50 in test [4] and in [9] were 21 µM (active) and 9.68 µM (active), respectively.
As for `CCCC(=NOCC)C1=C(O)CC(CC(C)SCC)CC1=O` (centres undefined), the compound was classed as inactive in test [2], in test [3], in test [18], in [6], in [7] and in [12]. Moreover, the call in [14] and in test [15] was inactive.
Take `CC1(C)C(C=C(Cl)Cl)C1C(=O)OC(C#N)c1cccc(Oc2ccccc2)c1` (centres undefined): the result in [2], in test [3], in test [6], in [7] and in test [12] was inactive.
On to `CCCN(CC)CC1COC2(CCC(C(C)(C)C)CC2)O1` (centres undefined), for which the compound was called inactive in test [2], in [3], in [6], in test [7], in test [19] and in test [17]. In [14], the AC50 was 0.376 µM (active).
As for `CCOP(=O)(OCC)Oc1nc(Cl)c(Cl)cc1Cl`, the result in test [2], in test [3], in [6], in test [7], in [12] and in [17] was inactive. The outcome in test [20] and in test [15] was inactive. For the same compound, the results for the AC50 in test [8] and in test [10] were 29 µM (active) and 81.5 µM (active), respectively.
In the case of `CCOc1nc(F)cc2nc(S(=O)(=O)Nc3c(Cl)cccc3Cl)nn12`, the compound was classed as inactive in test [2], in test [3], in test [6], in [7], in test [19] and in [10]. In addition, the result in [12], in [20] and in [15] was inactive. Besides, the concentration at half-maximal activity (AC50) in test [8] is 26.5 µM (active); in [14], 20 µM (active).
Regarding `C=C(C)CN(CC)c1c([N+](=O)[O-])cc(C(F)(F)F)cc1[N+](=O)[O-]`, the result in [2], in [3], in test [6], in [19], in [11] and in test [12] was inactive. The compound was classed as inactive in test [16] and in test [20]. Moreover, the AC50 in test [14] was 20 µM (active).
